Records with an inconclusive call do not appear. The source made the active and inactive calls. Rule for the calls: active = hit-call score of the fitted dose curve at least 0.9, where 1 is the maximum; inconclusive = response in the unintended direction; inactive = score below 0.9.

This experiment can be described thus: ACEA_AR_antagonist_AUC_viability: ACEA Biosciences xCELLigence Real-Time Cell Analysis on Androgen Receptor Antagonism for Viability (AID 2283776).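 Note: hits lower the growth signal relative to DMSO meaning cytotoxicity.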 The method, then: ACEA_AR_antagonist is a cell-based, single-readout assay that uses 22Rv1, a human prostate cancer cell line, with measurements taken at 80 hours after chemical dosing in a 384-well plate, although TO5 and TO6 (mc0.srcf) used a 96-well plate. Differences in plate size can be ignored given data normalization.ACEA_AR_80hr is one of two assay component(s) measured or calculated from the […] assay. It is designed to make measurements of real-time cell-growth kinetics, a form of growth reporter, as detected with electrical impedance signals by Real-Time Cell Electrode Sensor (RT-CES) technology.Data from the assay component ACEA_AR_antagonist_AUC_viability was analyzed in the positive analysis fitting direction relative to DMSO as the negative control and baseline of activity. Using a type of growth reporter, loss-of-signal activity can be used to understand changes in the viability. Furthermore, this assay endpoint can be referred to as a secondary readout, because this assay has produced multiple assay endpoints where this one serves a viability function. To generalize the intended target to other relatable targets, this assay endpoint is annotated to the cell cycle intended target family, where the subfamily is cytotoxicity.
The xCELLigence system Multi-E-Plate stations were used to measure the time-dependent response to chemicals. Each compound was tested in an eight-point, 1:4 serial dilution series starting at a maximum final concentration of 100 uM. A maximum starting concentration of 0.5% DMSO was present in the 100 uM chemical samples and was diluted along with the test article dilution series. The screen was performed in biological duplicate using two separate, 96-well, E-Plates 96 for each dilution series (n = 2). Positive controls (MG132 and testosterone) and a negative control (assay media) were tested in quadruplicate on each testing plate. Then, 0.5% and 0.125% DMSO were tested in duplicates in each plate to serve as solvent controls for the 2 highest concentrations of testing compounds: 100 uM and 25 uM. Reference compounds were tested with 8 concentrations with 1:5 serial dilutions. All screening was carried out by ACEA Biosciences, Inc. (San Diego, CA). 22Rv1 cells purchased from ATCC were maintained in media supplemented with 10% fetal bovine serum (FBS). Before screening, 22Rv1 cells were preconditioned in assay medium. Cells were then detached and seeded in E-Plates 96 in assay medium. After overnight monitoring of growth once every hour, compounds were added to […] cells and remained in the medium until the end of the experiment. Cellular responses were then recorded once every 5 min for the first 5 h, and once every hour for an additional 100 h.
For `OC1CCC(C2CCCCC2)CC1` (stereo not given), the half-maximal activity concentration (AC50) is 50 µM (active).
As to `Oc1cccc(O)c1`, the result was inactive.
For `CCc1ccc(CCOc2ccc(CC3SC(=O)NC3=O)cc2)nc1` (stereo not given), the concentration at half-maximal activity (AC50) is 26.5 µM (active).
Still for that read-out and setting: the result for `Cc1oc(-c2ccccc2)nc1CCOc1ccc(C[C@H](Nc2ccccc2C(=O)c2ccccc2)C(=O)O)cc1` reads 14.4 µM (active); that for `COc1ccc([N+](=O)[O-])cc1N`, 27.3 µM (active).
On to `O=c1c(-c2ccc(O)cc2)coc2cc(O)ccc12`, for which the call was inactive.
The same measure, in the same setting: the result for `OC1CCCCC1` reads “inactive”; that for `Cc1ccc(S(=O)(=O)O)c(C)c1`, “inactive”.
With `CC(C)(C)CC(C)(C)c1ccc(O)c(-n2nc3ccccc3n2)c1`, the half-maximal activity concentration (AC50) was 82.8 µM (active).
Same read-out and setting: with `Oc1cc2ccccc2c2ccccc12` the figure was 10.7 µM (active); with `CCN(CC)CCNc1ccc(CNC=O)c2sc3ccc(OC)cc3c(=O)c12`, 5.35 µM (active); with `O=C(O)Cc1cc(I)c(Oc2cc(I)c(O)c(I)c2)c(I)c1`, 46.6 µM (active).
As for `CCCCCCC(=O)O`, the outcome was inactive.
As to `NC(=O)N(O)[C@@H]1C=C[C@H](Oc2cccc(Oc3ccc(F)cc3)c2)C1`, the AC50 was 25 µM (active).
In the case of `CCCCCCCC(=O)O`, the result was inactive.
Turning to `CCCCCCCCCCCCCC[N+](C)(C)C`, the half-maximal activity concentration (AC50) is 6.52 µM (active).
As to `COc1cc(CCC(=O)CC(=O)CCc2ccc(O)c(OC)c2)ccc1O`, the AC50 is 61.8 µM (active).
For `CC(O)CO` (stereo not given), the AC50 was 11.9 µM (active).
Turning to `CCCCCCCCCCCCc1ccccc1S(=O)(=O)O`, the outcome was inactive.
Still for that read-out and setting: with `c1ccc2c(c1)Cc1ccccc1-2` the entry was “inactive”; with `CC(C)(C)c1cccc(C(C)(C)C)c1O`, “inactive”.
On the same count and under the same terms, the result for `NC(=O)N1C(=O)C(C(=O)c2cc(Cl)cs2)c2cc(F)c(Cl)cc21` (stereo not given) reads “inactive”.
Turning to `ClC1=C(Cl)C(Cl)(Cl)C(Cl)=C1Cl`, the concentration at half-maximal activity (AC50) was 68 µM (active).
For the molecule `CCCCOCCO`, the molecule was called inactive.
Same read-out and setting: the result for `C[C@@H]1C[C@H]2[C@@H]3CCC4=CC(=O)C=C[C@]4(C)[C@@]3(F)[C@@H](O)C[C@]2(C)[C@@]1(O)C(=O)COP(=O)(O)O` reads “inactive”.
On the same count and under the same terms, the result for `CN1CCC[C@H]1c1cccnc1` reads “inactive”.
Take `Cc1cc(CCN2CCN(c3nsc4ccccc34)CC2)cc2c1NC(=O)CC2(C)C`: the concentration at half-maximal activity (AC50) is 21.4 µM (active).
On to `Cc1cc(C)c(O)c(C)c1`, for which the result was inactive.
On the same count and under the same terms, the result for `CCCCC(CC)COC(=O)CCCCC(=O)OCc1ccccc1` (stereo not given) reads “inactive”.
Take `CC(=O)NC1(c2cccc(F)c2)CCN(CC[C@@]2(c3ccc(Cl)c(Cl)c3)CN(c3ccccc3)C(=O)CO2)CC1`: the AC50 was 41.5 µM (active).
For the molecule `C=C(C)C(=O)OCCC(F)(F)C(F)(F)C(F)(F)C(F)(F)C(F)(F)C(F)(F)F`, the molecule was called inactive.
`CC(=O)CC(C)(C)O`: the molecule was classed as inactive.
Same read-out and setting: the result for `O=[N+]([O-])c1ccc(O)cc1` reads “inactive”.
Consider `CC[C@H](c1ccc(O)cc1)[C@@H](CC)c1ccc(O)cc1`, for which the concentration at half-maximal activity (AC50) was 10.1 µM (active).
The same measure, in the same setting: with `CCCCCCCCCCCCN1CCCC1=O` the figure was 75.5 µM (active).
For the molecule `CCOC(=O)CC(O)(CC(=O)OCC)C(=O)OCC`, the outcome was inactive.
With `CCCCCCCCCCCCCCCS(=O)(=O)Oc1ccccc1`, the outcome was inactive.
As for `N#C[C@@H]1CC(F)(F)CN1C(=O)CNC1CC2CCC(C1)N2c1ncccn1` (stereo not given in full), the molecule was called inactive.
Still for that read-out and setting: the result for `CC(C)CCCCCCOC(=O)CCCCC(=O)OCCCCCCC(C)C` reads “inactive”; that for `O=C(OCCOCCOC(=O)c1ccccc1)c1ccccc1`, “inactive”.

Usually AC50 stands for the midpoint of the concentration-response curve, whichever way the signal moves.

(Values after PubChem BioAssay (EPA / NIEHS).)
